# Inconclusive results are not listed. Where a call stands in place of a potency, no number is given. Activity calls are given as the source filed them. Unless noted, calls come from the whole dose curve; as a rule, active = well fitted curve in the direction sought with a large enough effect in the repeat runs; inconclusive = weak or mixed curves; inactive = no such curve, though single readings can be large; an effect the other way counts as inactive or inconclusive.
# How the values were obtained:
# [1] = qHTS assay to identify small molecule antagonists of the estrogen related receptor (ERR) signaling pathway - cell viability counter screen (AID 1224818); note: potency is the fitted concentration of half-maximal effect
# Summary of the method: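 Fluorescence from CellTiter-Fluor, read 30 min after reagent addition at 37 C, measured viability of ERR cells exposed to compounds for 17.5 h. Cells had settled 6 h before dosing.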
# [2] = qHTS assay to identify small molecule agonists of the estrogen related receptor (ERR) signaling pathway (AID 1224820)
# Summary of the method: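 An ERR cell line provided by NTP was seeded at 2,000 cells per well and allowed to settle for 6 h before compounds in DMSO were added. After 18 h at 37 C, luciferase activity was measured by One-Glo luminescence.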
# [3] = test system: estrogen-related receptor alpha (ERRalpha) with PGC-1alpha coactivator, human; assay: qHTS assay to identify small molecule antagonists of the estrogen related receptor signaling pathway with the pleiotropic PPARgamma coactivator (PGC) (AID 1224821; calls by dose curve; note: nearly all actives have a fitted effect of over 50% in size; note: potency is the fitted concentration of half-maximal effect)
# Summary of the method: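 A PGC/ERR cell line supplied by NTP is seeded, allowed 6 h at 37 C, and treated with test compounds in DMSO for 18 h. Signal is then measured as luciferase luminescence using One-Glo.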
# [4] = qHTS assay to identify small molecule antagonists of the estrogen related receptor signaling pathway with the pleiotropic PPARgamma coactivator (PGC) cell viability counter screen (AID 1224822; note: potency is the fitted concentration of half-maximal effect)
# Summary of the method: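 Fluorescence read-out of CellTiter-Fluor after 30 min at 37 C; PGC/ERR cells, 2,000 per well, had been exposed to DMSO-dissolved compounds for 17.5 h following a 6 h pre-incubation.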
# [5] = qHTS assay to identify small molecule agonists of the estrogen related receptor signaling pathway with the pleiotropic PPARgamma coactivator (PGC) (AID 1224823)
# Summary of the method: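 Compounds dissolved in DMSO are added by pin tool to PGC/ERR cells that have settled for 6 h, and incubation continues 18 h at 37 C. Reporter output is measured as One-Glo luminescence.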
# [6] = qHTS assay to identify small molecule antagonists of the estrogen related receptor (ERR) signaling pathway from Tox21 library - cell viability counter screen (AID 1224834); note: nearly all actives have a fitted effect of over 30% in size
# Summary of the method: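 Multiplexed viability counter screen in ERR cells: 17.5 h compound exposure at 37 C, CellTiter-Fluor added, 30 min at 37 C/5% CO2, fluorescence read.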
# [7] = qHTS assay to identify small molecule agonists of the constitutive androstane receptor (CAR) signaling pathway - cell viability counter screen (AID 1224836); note: series mostly up to about 92 µM; nearly all actives have a fitted effect of over 45% in size
# Summary of the method: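 HepG2-CYP2B6-hCAR, 2500 cells/well, 4 h pre-incubation; cpd 15 conc + PK11195 0.75 uM final; 23 h, 37 C/5% CO2; CellTiter-Fluor, fluorescence.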
smiles,measurement,setting,value
COc1ccccc1N1CCN(CCN(C(=O)c2ccc(F)cc2)c2ccccn2)CC1,Potency,[1],inactive
same,Potency,[2],inactive
same,Potency,[3],inactive
same,Potency,[4],inactive
same,Potency,[5],inactive
COc1ccccc1N1CCN(CCN(C(=O)C2CCCCC2)c2ccccn2)CC1,Potency,[1],inactive
same,Potency,[2],inactive
same,Potency,[4],inactive
c1ccc2c(c1)CCC[C@H]2Nc1nc2ccccc2[nH]1,Potency,[1],inactive
same,Potency,[2],inactive
same,Potency,[4],inactive
same,Potency,[5],inactive
C[C@@H](CN1CCC(Cc2ccccc2)CC1)[C@@H](O)c1ccc(O)cc1,Potency,[1],inactive
same,Potency,[2],inactive
same,Potency,[4],inactive
same,Potency,[5],inactive
COc1ccc(NC(=O)c2ccc(-c3ccc(-c4noc(C)n4)cc3C)cc2)cc1N1CCN(C)CC1,Potency,[1],inactive
same,Potency,[2],inactive
same,Potency,[3],inactive
same,Potency,[4],inactive
same,Potency,[5],inactive
CCN(CC)CCCCCCCCOC(=O)c1cc(OC)c(OC)c(OC)c1,Potency,[1],inactive
same,Potency,[2],inactive
same,Potency,[3],inactive
same,Potency,[5],inactive
O=c1[nH]c(=S)[nH]c(-c2ccccc2)c1Cc1c(O)ccc2ccccc12,Potency,[1],inactive
same,Potency,[2],inactive
same,Potency,[3],inactive
same,Potency,[4],inactive
same,Potency,[5],inactive
CCC1(O)CC2CN(CCc3c([nH]c4ccccc34)[C@@](C(=O)OC)(c3cc4c(cc3OC)N(C)C3[C@]45CCN4CC=C[C@@](CC)([C@@H](OC(C)=O)[C@]3(O)C(=O)OC)[C@H]45)C2)C1 (stereo partly specified),Potency,[1],inactive
same,Potency,[2],inactive
same,Potency,[4],inactive
same,Potency,[5],inactive
CC(C)(C)[C@]1(O)CCN2C[C@H]3c4ccccc4CCc4cccc(c43)[C@@H]2C1,Potency,[1],inactive
same,Potency,[2],inactive
same,Potency,[3],17.4 µM (active)
same,Potency,[4],inactive
same,Potency,[5],inactive
Fc1ccc2[nH]c(CN3CCN(c4ccccn4)CC3)cc2c1,Potency,[1],inactive
same,Potency,[2],inactive
same,Potency,[3],inactive
same,Potency,[4],inactive
same,Potency,[5],inactive
CC[n+]1c(/C=C/C=C2/N(C)c3ccccc3C2(C)C)sc2ccccc21,Potency,[1],9.08 µM (active)
same,Potency,[2],inactive
same,Potency,[3],0.492 µM (active)
same,Potency,[4],3.9 µM (active)
same,Potency,[5],inactive
O=C1NC(c2cccc([N+](=O)[O-])c2)=CCN1c1ccccc1O,Potency,[1],inactive
same,Potency,[2],inactive
same,Potency,[3],inactive
same,Potency,[5],inactive
CCCc1c(-c2ccc(O)cc2)nn(-c2ccc(O)cc2)c1-c1ccc(O)cc1,Potency,[1],inactive
same,Potency,[2],inactive
same,Potency,[4],inactive
same,Potency,[5],inactive
NC(N)=NCc1cccc(I)c1,Potency,[1],inactive
same,Potency,[2],inactive
same,Potency,[4],inactive
same,Potency,[5],inactive
COCCOc1cc2ncnc(Cl)c2cc1OCCOC,Potency,[1],inactive
same,Potency,[2],inactive
same,Potency,[4],inactive
same,Potency,[5],inactive
C[C@]12C=CC(=O)C=C1CC[C@@H]1C2=CC[C@]2(C)[C@@H](C(=O)CN3CCN(c4cc(N5CCCC5)nc(N5CCCC5)n4)CC3)CC[C@@H]12,Potency,[1],inactive
same,Potency,[2],inactive
same,Potency,[4],inactive
same,Potency,[5],inactive
Cc1ccccc1/C=C/C1=NCCN1,Potency,[1],inactive
same,Potency,[2],inactive
same,Potency,[5],inactive
COc1cc([C@@H]2c3cc4c(cc3[C@H](O)C3COC(=O)[C@@H]32)OCO4)cc(OC)c1OC (stereo partly specified),Potency,[1],inactive
same,Potency,[4],inactive
CN1C2CCC1CC(OC(=O)C(CO)c1ccccc1)C2 (stereo unspecified),Potency,[1],inactive
same,Potency,[4],inactive
CC(N)(Cc1ccc(O)c(O)c1)C(=O)O (stereo unspecified),Potency,[1],inactive
same,Potency,[4],inactive
CC(C)[C@H](NC(=O)OCc1ccccc1)C(=O)N[C@H](C=O)Cc1ccccc1,Potency,[1],inactive
same,Potency,[5],inactive
C/C(=C\c1ccc(C(=O)O)cc1)c1ccc2c(c1)C(C)(C)CCC2(C)C,Potency,[1],inactive
same,Potency,[4],inactive
same,Potency,[6],inactive
same,Potency,[7],inactive
CCc1ccc2c(-c3cccc(Cl)c3)nc(=O)n(CC)c2n1,Potency,[1],inactive
same,Potency,[3],inactive
same,Potency,[4],inactive
same,Potency,[5],inactive
Nc1ccn([C@H]2O[C@H](CO)[C@@H](O)C2(F)F)c(=O)n1,Potency,[1],inactive
same,Potency,[4],inactive
CC(C)NC[C@H](O)COc1ccc(CC(N)=O)cc1,Potency,[1],inactive
same,Potency,[4],inactive
c1ccc(C2CN3CCSC3=N2)cc1 (stereo unspecified),Potency,[1],inactive
same,Potency,[4],inactive
CCCCCCN(CCCCCC)C(=O)Cc1c(-c2ccc(F)cc2)[nH]c2ccccc12,Potency,[1],inactive
same,Potency,[5],inactive
CC[C@H]1OC(=O)[C@H](C)C(O[C@H]2C[C@@](C)(OC)[C@@H](O)[C@H](C)O2)[C@H](C)[C@@H](OC2O[C@H](C)C[C@H](N(C)C)[C@H]2O)[C@](C)(O)C[C@@H](C)CN(C)[C@H](C)[C@@H](O)[C@]1(C)O (stereo partly specified),Potency,[1],inactive
same,Potency,[4],inactive
CN1C2CC(OC(=O)[C@H](CO)c3ccccc3)CC1C1OC12 (stereo partly specified),Potency,[1],inactive
same,Potency,[4],inactive
CN(C)CCC(c1ccc(Br)cc1)c1ccccn1 (stereo unspecified),Potency,[1],inactive
same,Potency,[4],inactive
CC(=O)SC1CC2=CC(=O)CC[C@]2(C)C2CC[C@@]3(C)C(CC[C@@]34CCC(=O)O4)C12 (stereo partly specified),Potency,[1],inactive
same,Potency,[4],inactive
Oc1cc(O)c2c(c1)O[C@H](c1ccc(O)c(O)c1)[C@@H](O)C2,Potency,[1],inactive
same,Potency,[4],inactive
O=C1NC(O)=NC1(c1ccccc1)c1ccccc1,Potency,[1],inactive
same,Potency,[4],inactive
COc1cc2c(cc1OC)C1CC(=O)C(CC(C)C)CN1CC2 (stereo unspecified),Potency,[1],inactive
same,Potency,[4],inactive
CC(C)(C)NCC(O)COc1nsnc1N1CCOCC1 (stereo unspecified),Potency,[1],inactive
same,Potency,[4],inactive
Nc1nc2ccc(Cl)cc2c2nc(-c3ccco3)nn12,Potency,[1],inactive
same,Potency,[2],inactive
same,Potency,[5],inactive
C[C@@H](N)C1CCC(C(=O)Nc2ccncc2)CC1 (stereo partly specified),Potency,[1],inactive
same,Potency,[3],14.4 µM (active)
same,Potency,[4],inactive
same,Potency,[5],inactive
CC1=C(C(=O)O)N2C(=O)[C@@H](NC(=O)C(N)C3=CCC=CC3)[C@H]2SC1 (stereo partly specified),Potency,[1],inactive
same,Potency,[4],inactive
O=C(Nc1ccncc1)c1cc([N+](=O)[O-])ccc1Cl,Potency,[1],inactive
same,Potency,[4],inactive
same,Potency,[5],inactive
CCC1(O)CC2CN(CCc3c([nH]c4ccccc34)[C@@](C(=O)OC)(c3cc4c(cc3OC)N(C=O)C3[C@]45CCN4CC=C[C@@](CC)([C@@H](OC(C)=O)[C@]3(O)C(=O)OC)[C@H]45)C2)C1 (stereo partly specified),Potency,[1],inactive
same,Potency,[4],inactive
